Experimental data reported in the supplement of paper PMC10849652.
Targets with a hit are over-represented here; the source holds about 7,900 in all. About 0.6% of all pairs of compound and target were hits. A number with no mark means an inactive call.

Legend:
Experiment in all cases: log2 fold change, soluble protein after heating vs DMSO (PISA); higher = thermal stabilisation; K562 cells, 10 uM, 30 min; active = over 0.2 and 3.5 SD of the protein, either way, in both replicates (recomputed)
[1] = compound: CC1=C(C=C(C=C1)NC(=O)C2=CC(=CC=C2)C(C)(C)C#N)NC3=CC4=C(C=C3)N=CN(C4=O)C
How it was run: (§1)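 K562 cells at 2×10^6 cells/mL were given 10 μM compound for 30 min. Aliquots then went through 3 min of heating across 48°C-58°C, were pooled, and were extracted in PBS with 0.5% NP-40 at 4°C, and the supernatant after 21,000xg for 90 min was quantified by TMTpro 16plex LC-MS/MS with channel sums equalised. Thermal stability relative to control samples, from duplicates, is given as log2 fold change.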

[2] = compound: CC1=C(C=C(C=C1)NC(=O)C2=CC(=CC=C2)N(C)C)NC(=O)C3=CC=C(C=C3)O
How it was run: as §1

[3] = compound: CC1=CC=C(C=C1)SC2=C3C=C(SC3=CN=C2)C(=O)N
How it was run: as §1

[4] = compound: CC1=NC(=CC=C1)C2=C(N=C(N2)C(C)(C)C)C3=CC4=NC=CN=C4C=C3
How it was run: as §1

Nexturastat A = compound: CCCCN(Cc1ccc(C(=O)NO)cc1)C(=O)Nc1ccccc1 [Nexturastat A]
How it was run: as §1

vemurafenib = compound: CCCS(=O)(=O)Nc1ccc(F)c(C(=O)c2c[nH]c3ncc(-c4ccc(Cl)cc4)cc23)c1F [vemurafenib]
How it was run: as §1

[5] = compound: CCCS(=O)(=O)Nc1ccc(F)c(C(=O)c2c[nH]c3ncc(Cl)cc23)c1F
How it was run: as §1

[6] = compound: CCCc1cc(C)[nH]c(=O)c1CNC(=O)c1cc(-c2ccnc(N3CCN(C)CC3)c2)cc2c1cnn2C(C)C
How it was run: as §1

givinostat = compound: CCN(CC)Cc1ccc2cc(COC(=O)Nc3ccc(C(=O)NO)cc3)ccc2c1 [givinostat]
How it was run: as §1

barasertib = compound: CCN(CCCOc1ccc2c(Nc3cc(CC(=O)Nc4cccc(F)c4)[nH]n3)ncnc2c1)CCOP(=O)(O)O [barasertib]
How it was run: as §1

[7] = compound: CC[C@@H]1C(=O)N(C)c2cnc(Nc3ccc(C(=O)NC4CCN(C)CC4)cc3OC)nc2N1C1CCCC1
How it was run: as §1

volasertib = compound: CC[C@@H]1C(=O)N(C)c2cnc(Nc3ccc(C(=O)N[C@H]4CC[C@H](N5CCN(CC6CC6)CC5)CC4)cc3OC)nc2N1C(C)C [volasertib]
How it was run: as §1

[8] = compound: CC[C@H](C)N1C=C(C2=C(C=C(C=C21)C3=CN=C(C=C3)N4CCNCC4)C(=O)NCC5=C(C=C(NC5=O)C)C)C
How it was run: as §1

epoxomicin = compound: CC[C@H](C)[C@@H](C(=O)N[C@@H]([C@@H](C)O)C(=O)N[C@@H](CC(C)C)C(=O)[C@]1(CO1)C)NC(=O)[C@H]([C@@H](C)CC)N(C)C(=O)C [epoxomicin]
How it was run: as §1

[9] = compound: CCn1c(C(=O)N(C2CC2)C2CC2)cc2c3c(ncn3C)c(Nc3cc(C)n(C)n3)nc21
How it was run: as §1

[10] = compound: CCn1cc(-c2ccnc3[nH]c(-c4cccc(CN(C)C)c4)cc23)c(-c2ccc(NC(=O)N(C)C)cc2)n1
How it was run: as §1

[11] = compound: CN(C)CC(=O)Nc1ccc2[nH]c(=O)c3ccccc3c2c1
How it was run: as §1

rosiglitazone = compound: CN(CCOC1=CC=C(C=C1)C[C@H]2C(=O)NC(=O)S2)C3=CC=CC=N3 (racemic) [rosiglitazone]
How it was run: as §1

[12] = compound: CN1C2=C(C3=C1C(=O)N(N=C3)CC4=CC(=CC=C4)N)SC(=C2)S(=O)C
How it was run: as §1

[13] = compound: CN1CCC(CNc2ccc3ncc(-c4cccc(OC(F)(F)F)c4)n3n2)CC1
How it was run: as §1

Chain of UniProt Q16539 (Q16539 whole entry, looked up): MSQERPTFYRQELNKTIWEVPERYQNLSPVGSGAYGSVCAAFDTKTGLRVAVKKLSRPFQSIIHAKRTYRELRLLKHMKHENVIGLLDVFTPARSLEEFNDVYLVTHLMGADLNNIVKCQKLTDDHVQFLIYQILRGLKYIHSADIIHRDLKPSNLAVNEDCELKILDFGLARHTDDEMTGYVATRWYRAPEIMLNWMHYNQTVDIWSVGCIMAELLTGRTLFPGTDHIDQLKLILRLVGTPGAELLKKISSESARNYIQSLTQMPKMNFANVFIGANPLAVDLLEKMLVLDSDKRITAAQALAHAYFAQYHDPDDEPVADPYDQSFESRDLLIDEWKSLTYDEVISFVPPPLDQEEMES
Chain of UniProt Q9Y2X0 (Q9Y2X0 whole entry, looked up): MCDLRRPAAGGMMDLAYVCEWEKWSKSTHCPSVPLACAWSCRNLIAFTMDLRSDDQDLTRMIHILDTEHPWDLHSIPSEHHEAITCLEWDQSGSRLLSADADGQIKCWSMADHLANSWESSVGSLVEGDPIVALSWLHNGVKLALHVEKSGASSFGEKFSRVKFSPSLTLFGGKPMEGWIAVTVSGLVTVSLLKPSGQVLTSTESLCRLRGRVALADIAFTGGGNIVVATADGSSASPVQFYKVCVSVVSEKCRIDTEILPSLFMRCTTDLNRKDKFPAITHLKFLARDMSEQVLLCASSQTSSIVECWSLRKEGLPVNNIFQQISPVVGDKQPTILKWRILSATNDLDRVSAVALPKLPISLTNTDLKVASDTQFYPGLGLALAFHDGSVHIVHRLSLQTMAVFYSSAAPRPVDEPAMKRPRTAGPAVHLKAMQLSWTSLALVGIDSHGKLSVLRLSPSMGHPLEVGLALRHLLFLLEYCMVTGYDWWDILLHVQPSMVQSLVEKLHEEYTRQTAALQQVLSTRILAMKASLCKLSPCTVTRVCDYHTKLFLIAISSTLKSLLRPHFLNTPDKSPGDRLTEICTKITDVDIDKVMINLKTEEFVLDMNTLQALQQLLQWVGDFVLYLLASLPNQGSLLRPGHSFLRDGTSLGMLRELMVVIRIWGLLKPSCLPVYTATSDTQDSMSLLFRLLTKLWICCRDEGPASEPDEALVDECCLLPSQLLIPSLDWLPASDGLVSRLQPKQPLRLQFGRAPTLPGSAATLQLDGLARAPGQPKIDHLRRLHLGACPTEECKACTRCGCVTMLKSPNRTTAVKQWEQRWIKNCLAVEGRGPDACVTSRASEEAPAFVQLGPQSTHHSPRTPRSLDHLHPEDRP
Chain of UniProt P45983 (P45983 whole entry, looked up): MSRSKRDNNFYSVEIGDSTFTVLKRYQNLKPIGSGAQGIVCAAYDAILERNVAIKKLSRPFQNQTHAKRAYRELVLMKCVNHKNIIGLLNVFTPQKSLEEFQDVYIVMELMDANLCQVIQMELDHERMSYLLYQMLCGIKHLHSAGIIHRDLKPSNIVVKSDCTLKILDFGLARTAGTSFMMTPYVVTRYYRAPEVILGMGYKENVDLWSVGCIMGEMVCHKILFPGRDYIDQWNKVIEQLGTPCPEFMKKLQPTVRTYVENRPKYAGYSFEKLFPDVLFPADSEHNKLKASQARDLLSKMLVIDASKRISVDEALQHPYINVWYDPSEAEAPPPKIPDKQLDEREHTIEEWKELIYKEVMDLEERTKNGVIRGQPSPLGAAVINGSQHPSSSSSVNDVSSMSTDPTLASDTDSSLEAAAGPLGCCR
Chain of UniProt Q7Z4S6 (Q7Z4S6 whole entry, looked up): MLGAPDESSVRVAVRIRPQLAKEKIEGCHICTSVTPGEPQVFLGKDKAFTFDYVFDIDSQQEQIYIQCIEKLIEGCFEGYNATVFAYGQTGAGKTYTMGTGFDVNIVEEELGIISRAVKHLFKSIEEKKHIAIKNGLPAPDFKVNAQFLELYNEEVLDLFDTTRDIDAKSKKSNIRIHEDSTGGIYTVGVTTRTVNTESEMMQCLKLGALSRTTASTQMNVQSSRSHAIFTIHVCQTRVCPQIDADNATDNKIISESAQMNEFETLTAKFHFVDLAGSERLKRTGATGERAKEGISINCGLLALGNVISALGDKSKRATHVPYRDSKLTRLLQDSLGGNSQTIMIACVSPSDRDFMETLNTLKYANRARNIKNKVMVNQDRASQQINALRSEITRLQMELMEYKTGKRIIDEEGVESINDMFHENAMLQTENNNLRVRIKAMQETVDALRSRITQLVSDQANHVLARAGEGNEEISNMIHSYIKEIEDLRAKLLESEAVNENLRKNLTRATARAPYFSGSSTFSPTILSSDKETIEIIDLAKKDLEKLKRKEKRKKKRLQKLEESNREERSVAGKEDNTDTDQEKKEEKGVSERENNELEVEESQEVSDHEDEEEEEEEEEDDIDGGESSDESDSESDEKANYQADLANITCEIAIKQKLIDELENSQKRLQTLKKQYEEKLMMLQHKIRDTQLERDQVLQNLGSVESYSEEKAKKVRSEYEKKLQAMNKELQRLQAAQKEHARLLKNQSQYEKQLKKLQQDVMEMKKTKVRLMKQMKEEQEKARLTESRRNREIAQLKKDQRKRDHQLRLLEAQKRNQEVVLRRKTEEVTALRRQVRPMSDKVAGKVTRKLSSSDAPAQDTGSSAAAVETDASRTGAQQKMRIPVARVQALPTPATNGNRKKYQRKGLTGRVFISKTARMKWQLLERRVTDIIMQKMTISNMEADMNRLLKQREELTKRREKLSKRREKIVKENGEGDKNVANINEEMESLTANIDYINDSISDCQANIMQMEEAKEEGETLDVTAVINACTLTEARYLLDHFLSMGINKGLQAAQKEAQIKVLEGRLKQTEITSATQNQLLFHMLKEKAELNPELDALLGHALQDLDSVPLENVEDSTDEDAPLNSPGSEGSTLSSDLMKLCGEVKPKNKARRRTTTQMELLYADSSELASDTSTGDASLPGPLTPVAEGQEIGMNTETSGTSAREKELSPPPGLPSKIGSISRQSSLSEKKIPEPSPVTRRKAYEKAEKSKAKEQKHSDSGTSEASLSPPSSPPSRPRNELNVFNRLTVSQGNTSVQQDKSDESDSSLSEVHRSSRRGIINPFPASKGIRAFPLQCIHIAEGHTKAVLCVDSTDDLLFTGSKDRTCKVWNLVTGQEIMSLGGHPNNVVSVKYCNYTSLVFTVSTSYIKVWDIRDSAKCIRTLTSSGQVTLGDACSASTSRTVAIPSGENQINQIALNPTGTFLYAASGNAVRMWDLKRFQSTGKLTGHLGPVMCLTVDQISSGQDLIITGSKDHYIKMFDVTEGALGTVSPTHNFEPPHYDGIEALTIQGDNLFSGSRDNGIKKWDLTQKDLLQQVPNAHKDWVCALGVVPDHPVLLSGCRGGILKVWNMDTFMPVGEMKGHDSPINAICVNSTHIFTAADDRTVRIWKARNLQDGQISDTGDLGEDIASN
Chain of UniProt Q14974 (Q14974 whole entry, looked up): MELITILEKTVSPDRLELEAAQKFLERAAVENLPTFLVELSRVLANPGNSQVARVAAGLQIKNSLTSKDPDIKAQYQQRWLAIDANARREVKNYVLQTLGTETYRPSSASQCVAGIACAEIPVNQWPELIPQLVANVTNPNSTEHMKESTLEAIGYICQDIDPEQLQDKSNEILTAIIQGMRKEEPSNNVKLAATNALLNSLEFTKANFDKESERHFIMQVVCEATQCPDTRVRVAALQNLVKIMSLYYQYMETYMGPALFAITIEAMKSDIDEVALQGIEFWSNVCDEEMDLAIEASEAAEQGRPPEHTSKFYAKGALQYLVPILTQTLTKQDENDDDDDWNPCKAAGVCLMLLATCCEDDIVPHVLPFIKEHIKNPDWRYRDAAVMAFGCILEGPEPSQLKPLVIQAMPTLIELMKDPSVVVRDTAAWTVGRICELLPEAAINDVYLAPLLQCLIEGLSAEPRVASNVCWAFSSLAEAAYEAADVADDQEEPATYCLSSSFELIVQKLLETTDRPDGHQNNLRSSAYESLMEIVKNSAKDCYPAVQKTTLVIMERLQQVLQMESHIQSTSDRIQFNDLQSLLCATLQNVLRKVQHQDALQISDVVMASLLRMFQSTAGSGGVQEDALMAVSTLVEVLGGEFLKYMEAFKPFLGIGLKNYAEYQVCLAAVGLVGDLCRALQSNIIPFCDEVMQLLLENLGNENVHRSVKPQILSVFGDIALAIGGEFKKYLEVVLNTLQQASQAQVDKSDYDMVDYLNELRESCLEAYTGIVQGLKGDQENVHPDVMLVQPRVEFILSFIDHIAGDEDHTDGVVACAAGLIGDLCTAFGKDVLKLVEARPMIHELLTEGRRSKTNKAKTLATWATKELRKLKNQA
Chain of UniProt Q13418 (Q13418 whole entry, looked up): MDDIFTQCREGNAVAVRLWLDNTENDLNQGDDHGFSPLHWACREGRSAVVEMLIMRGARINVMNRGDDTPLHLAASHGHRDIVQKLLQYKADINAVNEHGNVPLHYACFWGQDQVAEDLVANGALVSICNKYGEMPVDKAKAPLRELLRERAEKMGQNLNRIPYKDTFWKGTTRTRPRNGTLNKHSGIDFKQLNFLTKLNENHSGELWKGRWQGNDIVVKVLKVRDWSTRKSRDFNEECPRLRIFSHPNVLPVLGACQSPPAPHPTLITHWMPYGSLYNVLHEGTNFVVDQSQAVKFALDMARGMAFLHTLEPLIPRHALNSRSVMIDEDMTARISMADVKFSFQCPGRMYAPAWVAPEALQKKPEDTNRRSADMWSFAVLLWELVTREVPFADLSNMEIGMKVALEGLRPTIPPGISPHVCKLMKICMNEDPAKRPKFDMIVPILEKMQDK

| Target | log2 fold change [1] | log2 fold change [2] | log2 fold change [3] | log2 fold change [4] | log2 fold change (Nexturastat A) | log2 fold change (vemurafenib) | log2 fold change [5] | log2 fold change [6] | log2 fold change (givinostat) | log2 fold change (barasertib) | log2 fold change [7] | log2 fold change (volasertib) | log2 fold change [8] | log2 fold change (epoxomicin) | log2 fold change [9] | log2 fold change [10] | log2 fold change [11] | log2 fold change (rosiglitazone) | log2 fold change [12] | log2 fold change [13] |
| --- | --- | --- | --- | --- | --- | --- | --- | --- | --- | --- | --- | --- | --- | --- | --- | --- | --- | --- | --- | --- |
| MAPK14 isoform 2 (UniProt Q16539) | 1.9 (active) | 0.649 | 0.024 | 0.036 | 0.064 | 0.095 | 0.219 | 0.026 | 0.107 | -0.005 | -0.223 | -0.398 | -0.019 | 0.02 | 0.081 | 0.001 | 0.039 | 0.007 | -0.029 | 0.074 |
| MAPK8 isoform 3 (UniProt P45983) | -0.038 | -0.026 | -0.015 | -0.012 | -0.099 | 0.027 | 0.012 | 0.016 | 0.119 | 0.056 | -0.112 | -0.249 | 0.003 | 0.117 | -0.036 | 0.006 | 0.004 | 0.095 | 0.013 | -0.054 |
| MED16 (UniProt Q9Y2X0) | -0.025 | -0.044 | -0.046 | 0.036 | 0.162 | -0.017 | 0.046 | 0.014 | 0.076 | -0.03 | 0.128 | 0.101 | 0.004 | -0.262 | -0.002 | 0.031 | 0.086 | 0.05 | 0.087 | 0.06 |
| KDM1A isoform 2 (UniProt O60341) | -0.029 | 0.058 | 0.01 | 0.002 | 0.023 | -0.02 | 0.033 | 0.046 | 0.101 | 0.013 | 0.135 | -0.028 | 0.06 | 0.101 | -0.053 | -0.111 | 0.006 | 0.099 | -0.001 | -0.091 |
| KPNB1 (UniProt Q14974) | 0.049 | -0.041 | 0 | -0.015 | 0.119 | 0.07 | 0.076 | 0.052 | 0.085 | 0.02 | -0.105 | -0.432 (active) | 0.04 | 0.04 | 0.009 | 0.016 | 0.048 | 0.027 | 0.102 | -0.212 |
| ILK (UniProt Q13418) | -0.179 | -0.053 | 0.025 | -0.208 | 0.135 | -0.075 | -0.005 | -0.031 | 0.041 | 0.019 | 0.033 | 0.064 | 0.035 | -0.04 | -0.037 | -0.052 | -0.006 | 0.051 | 0.125 | -0.191 |
| KIF21A isoform 4 (UniProt Q7Z4S6) | 0.051 | -0.067 | -0.003 | -0.043 | 0.106 | -0.045 | 0.014 | -0.025 | 0.069 | 0.104 | 0.073 | -0.019 | 0.038 | 0.066 | -0.037 | -0.121 | 0.013 | 0.033 | 0.054 | 0.076 |
